Reference: PubChem BioAssay (Tox21)
Records with an inconclusive call do not appear. Where a call stands in place of a potency, no number is given. Active and inactive are the calls of the source. Calls come from the whole dose curve; as a rule, active = well fitted cell-killing curve with a large enough effect in the repeat runs; inconclusive = weak or mixed curves, or effect the other way; inactive = no such curve, though single readings can be large or run the other way.

experiment: qHTS assay to identify small molecule antagonists of the vitamin D receptor (VDR) signaling pathway - cell viability counter screen (AID 743225); conditions: VDR-bla HEK293T viability, CellTiter-Glo luminescence, 16 h; series mostly up to 61 µM; note: nearly all actives have a fitted effect of over 50% in size
Excerpt: U.S. Tox21 Program National Center for Advancing Translational Sciences [NCATS] NIH Chemical Genomics Center [NCGC] U.S. Environmental Protection Agency [EPA] National Institutes of Environmental Health Sciences [NIEHS] National Toxicology Program [NTP] U.S. Food and Drug Administration [FDA] Tox21 Assay Overview: The vitamin D receptor (VDR), a member of nuclear hormone receptor superfamily, plays a critical role in calcium homeostasis and bone metabolism. It is also involved in cell differentiation and growth, and thrombogenicity. To identify the compounds that inhibit VDR signaling, the VDR-UAS-bla HEK 293T cell line (Invitrogen, Carlsbad, CA, USA) containing a beta-lactamase reporter gene under the control of an upstream activator sequence (UAS) was used to screen the Tox21 10K compound library. The cytotoxicity of the Tox21 compound library against the VDR-bla cell line was tested in parallel by measuring the cell viability using CellTiter-Glo assay (Promega, Madison, WI) in the same wells.
Tox21 Assay Protocol Summary: VDR-bla cells were dispensed at 2,000 cells/5 uL of assay medium per well into black wall/clear-bottom 1536-well plates using a Multidrop Combi (Thermo Fisher Scientific, Waltham, MA) dispenser. After the assay plates were incubated at a 37C and 5% CO2 for 4 h, 23 nL of compounds dissolved in DMSO, positive controls or DMSO only was transferred to the assay plate by a Pintool station (Kalypsys, San Diego, CA), followed by addition of 1 uL of 1-alpha, 25-Dihydroxy Vitamin D3 (3 nM, final concentration in the wells) using a Bioraptr Flying Reagent Dispenser (FRD) workstation (Beckman Coulter, Indianapolis, IN). The plates were incubated at 37C and 5% CO2 for 16 h, and then 1 uL of LiveBLAzerTM B/G FRET substrate was added using a Bioraptr FRD. The plates were incubated at room temperature for 2 h and fluorescence intensity was measured by an Envision plate reader (PerkinElmer, Shelton, CT). For cell viability readout that measures cytotoxicity, 3 ul/well of CellTiter-Glo reagent was added into the assay plates using a Bioraptr FRD. After 30 min incubation at room temperature, the luminescence intensity in the plates was measured using a ViewLux plate reader (PerkinElmer).
Potency is the fitted concentration of half-maximal effect.

Row | SMILES | Potency
1 | Nc1ccc(N)c2ccccc12 | 43.6 µM (active)
2 | CC(C)(C)C(=O)OCOC(=O)C1N2C(=O)CC2S(=O)(=O)C1(C)C (stereo not given) | inactive
3 | C1CCCC1 | inactive
4 | CCCCCCCC(=O)[O-].CCCCCCCC(=O)[O-].[Zn+2] | inactive
5 | CCCC1O[C@@H]2C[C@H]3[C@@H]4CCC5=CC(=O)C=C[C@]5(C)[C@H]4[C@@H](O)C[C@]3(C)[C@]2(C(=O)CO)O1 (stereo not given in full) | inactive
6 | CC1=C(C(=O)OC(C)C)C(c2cccc([N+](=O)[O-])c2)C(C(=O)OC2CN(C(c3ccccc3)c3ccccc3)C2)=C(N)N1 (stereo not given) | 16.9 µM (active)
7 | On1ccccc1=S | inactive
8 | O=C(O)c1ccc(Cl)c(Cl)c1 | inactive
9 | C[C@H]1[C@H]2CC[C@H]3[C@@H]4CC=C5C[C@@H](N(C)C)CC[C@]5(C)[C@H]4CC[C@]23CN1C | inactive
10 | CC/C(=C(\c1ccc(O)cc1)c1ccc(OCCN(C)C)cc1)c1ccccc1 | 19.5 µM (active)
11 | O=C(O)c1cc(O)c2c(c1)C(=O)c1cccc(O)c1C2=O | inactive
12 | COCCCC/C(=N\OCCN)c1ccc(C(F)(F)F)cc1 | inactive
13 | Nc1nc2ccccc2n1Cc1ccc(F)cc1 | inactive
14 | Cc1c(C)c2c(c(C)c1OC(=O)CCC(=O)O)CC[C@@](C)(CCC[C@H](C)CCC[C@H](C)CCCC(C)C)O2 | inactive
15 | Oc1ccc(Cl)cc1Sc1cc(Cl)ccc1O | 30.8 µM (active)
16 | CCOC(=O)/C=C(C)/C=C/C=C(C)/C=C/c1c(C)cc(OC)c(C)c1C | inactive
17 | CCN(C(=O)c1cc(C)cc(OC[C@H](C)Nc2ccncc2)c1)C(C)C | inactive
18 | NNC(=O)c1cccc(C(=O)NN)c1 | inactive
19 | CC(C)OC(=O)c1cc2c(OCC(O)CNC(C)(C)C)cccc2[nH]1 (stereo not given) | inactive
20 | N#CC1(c2ccc(F)cc2)CCC(=O)CC1 | inactive

Row | SMILES | Potency
21 | CCN1/C(=C/C=C/c2sc3ccccc3[n+]2CC)Sc2ccccc21 | inactive
22 | CCCCCCCC[N+](CCCCCCCC)(CCCCCCCC)CCCCCCCC | 7.75 µM (active)
23 | Cc1ccc(-n2nc(C(C)(C)C)cc2NC(=O)Nc2ccc(OCCN3CCOCC3)c3ccccc23)cc1 | inactive
24 | CCCCCCCCS(=O)C(C)Cc1ccc2c(c1)OCO2 (stereo not given) | 44.5 µM (active)
25 | C[n+]1ccn(Cc2ccccc2)c1 | inactive
26 | C=C(C)C(=O)OCC(O)COc1ccc(C(C)(C)c2ccc(OCC(O)COC(=O)C(=C)C)cc2)cc1 (stereo not given) | 19.5 µM (active)
27 | CCN(CC)CCCC(C)Nc1c2ccc(Cl)cc2nc2ccc(OC)cc12 (stereo not given) | 23.9 µM (active)
28 | CCCCCCCCCOC(=O)c1ccc(O)cc1 | 24.2 µM (active)
29 | O=C(NOCC1CC1)c1ccc(F)c(F)c1Nc1ccc(I)cc1Cl | inactive
30 | CC[C@H]1O[C@]2(CC[C@@H]1C)C[C@@H]1C[C@@H](C/C=C(\C)C[C@@H](C)/C=C/C=C3\CO[C@@H]4[C@H](O)C(C)=C[C@@H](C(=O)O1)[C@]34O)O2 | 21.7 µM (active)
31 | CCCCN1CCCC[C@H]1C(=O)Nc1c(C)cccc1C | inactive
32 | O=C1CCCc2c1cc1ccc3cccc4ccc2c1c34 | inactive
33 | NNc1nc(-c2ccc(N)cc2)cs1 | inactive
34 | CCCCCCCCCCCCc1ccc(O)cc1 | 17.4 µM (active)
35 | COc1cc(-c2nc(NC(=O)c3cc4cc(C)cc(C)c4n3CC(=O)O)sc2CCC2CCCCC2)c(OC)cc1Cl | 10 µM (active)
36 | O=c1cc(-c2ccc(O)cc2)oc2cc(O)cc(O)c12 | inactive
37 | O=C(OCC1CO1)C1CCCCC1C(=O)OCC1CO1 (stereo not given) | inactive
38 | CCCCCCCCCCCCCC[P+](CCCC)(CCCC)CCCC (tested in a mixture with another compound) | inactive
39 | O=C1C=CC(=O)N1c1ccc(Cc2ccc(N3C(=O)C=CC3=O)cc2)cc1 | 21.9 µM (active)
40 | Cc1cc(N)c(S(=O)(=O)O)cc1Cl | inactive
